Compound activity deposited in PubChem by Broad Institute.
A selection follows.
aSyn 5UTR act – Activators via SNCA 5'UTR binding, MLPCN | alpha-synuclein 5'UTR reporter, activators screen | activity score, % (tested at 7.5 µM), hits read low | 7.1% of 300,000 active | AID 1814; in the data active = activity score below about -60%
* hit, by the source's call.

SMILES	aSyn 5UTR act
Cc1cccc(NC(=O)c2cc(-c3ccc(C)c(C)c3O)n[nH]2)c1	-210.5*
COc1ccccc1OCCNC(=O)c1cc(F)c(F)cc1Cl	-76.0*
Cc1ccc(C)n1-c1cccc(NC(=O)c2ccccc2)c1	-72.7*
O=C(Cc1ccccc1)c1ccc2c(c1)OCCO2	-107.3*
CCOc1ccc2[nH]c(C(=O)N/N=C/c3ccccc3OC)cc2c1	-116.2*
Cc1ccn2cc(CSc3ccccc3N)nc2c1	-97.3*
COC(=O)c1cnc(Oc2ccc(NC(=O)NC(=O)c3ccccc3Cl)cc2)cc1C(F)(F)F	-62.7*
O=c1c2c3c(sc2nc2n1CCCC2)CCCCC3	-105.4*
COC(=O)c1c(C)[nH]c(C(=O)/C=C/c2ccccc2F)c1C	-244.6*
Cc1noc(C)c1COC(=O)c1ccc(-c2nc3ccccc3s2)s1	-205.6*
CC(=O)c1cccc(NC(=S)NC(=O)c2ccccc2)c1	-140.6*
Cc1ccc(C(=O)/C=C/c2cn(CN3CCN(C)CC3)c3ccccc23)cc1	-231.2*
CC(C)c1ccc(NC(=O)C(=O)C2C(=O)Nc3ccccc32)cc1 (stereo not drawn)	-101.4*
CCCc1nc(Nc2nc3ccccc3o2)nc(C)c1C(=O)OCC	-80.1*
O=C(NCc1ccco1)c1nc2ccccc2s1	-107.3*
CCc1ccc2nc(NC(=O)CCCc3cccs3)sc2c1	-81.2*
Cc1ccc(-c2cc(-c3c(C)nn(C)c(=O)c3N)[nH]n2)cc1	-109.6*
CN(c1ccccc1)c1nc2ccsc2c(=O)s1	-123.6*
Cc1ccc(/C=C/C(=O)c2ccc(C)cc2)cc1	-149.5*
COc1ccc(-c2nnc(SCc3ccccn3)n2C)cc1	-66.8*
Cc1ccc(/C=C2\SC(N3CCCCC3)=NC2=O)cc1	-175.6*
COc1cccc(-c2nc3ccc([N+](=O)[O-])cc3o2)c1	-119.8*
Cc1cc(C(=O)Cn2nnc3ccccc3c2=O)c(C)n1-c1ccccc1F	54.2
O=C1c2ccc3c4c(ccc(c24)C(=O)N1CCCCO)C(=O)N(CCCCO)C3=O	110.7
Brc1ccc(-c2nc(-c3cccnc3)no2)o1	-164.3*
SMILES	aSyn 5UTR act
Cc1nc(-c2ccccc2)sc1C1(C)CC(c2ccccc2F)=NO1 (stereo not drawn)	-75.6*
O=C(CCc1ccccc1)Nc1cccnc1Cl	-63.9*
Cc1ccc(NC(=O)Nc2ccc(Cl)c(Cl)c2)nc1	-89.8*
c1ccc(-c2nc3ccccc3s2)nc1	-86.9*
Clc1ccc(-c2cn3cccnc3n2)cc1Cl	-193.3*
CCN(CC)c1ccc(/C=N/NC(=O)Cc2cccs2)c(O)c1	59.9
Cc1cc(C(=O)CNCc2ccco2)c(C)n1-c1ccc(F)cc1	-105.9*
O=C(COC(=O)c1cccnc1Cl)Nc1nc(-c2ccccc2)cs1	-63.0*
COC(=O)c1c(NC(=O)c2cccs2)sc2c1CCC(C)C2 (stereo not drawn)	-112.9*
Clc1ccc(Cl)c2sc(N3CCOCC3)nc12	-66.1*
Cc1ccc(NC(=O)c2cccc(C(=O)OC(C)C)n2)c(Br)c1	-73.0*
CN(Cc1ccccc1)S(=O)(=O)c1ccc(C(=O)Nc2nnc(C3CC3)o2)cc1	60.1
C/C(=N/NC(=O)c1cccs1)c1cccc(N)c1	-86.4*
Cc1ccc(-c2onc3ccc(C=O)cc23)cc1	-139.0*
COc1ccc2nc(SCc3ccccc3C)nc(C)c2c1	-106.9*
O=C(NC12CC3CC(CC(C3)C1)C2)c1ccc(-c2ccc(Cl)cc2)o1	-251.5*
O=[N+]([O-])/C=C\c1ccc(N2CCCC2)c(F)c1	-142.5*
Cc1cccc(Nc2nnc(SC/C(O)=C(\C#N)c3nc4ccccc4[nH]3)s2)c1C	-62.8*
Cc1ccc(-c2noc(CSc3nc(N)cc(N)n3)n2)cc1	-191.2*
COc1ccc2c(c1OC)C(=O)OC2Nc1nc(-c2cc3cc(Br)ccc3oc2=O)cs1 (stereo not drawn)	-220.9*
O=C(N/N=C/c1ccc(OC(=O)c2ccccc2Cl)cc1)c1ccccn1	-112.2*
Cc1cccc(NC(=O)/C=C/c2ccc([N+](=O)[O-])s2)c1	-223.6*
CCC(C)(C)NC(=S)Nc1ccc(-c2nc3ccc(C)cc3s2)cc1	-78.5*
O=C(NNC(=S)Nc1cccc2ccccc12)c1cccc(Br)c1	-79.1*
Cc1ccc(-c2nnc(SCc3ccccc3F)o2)cc1	-80.6*
SMILES	aSyn 5UTR act
CCOc1ccc(NC(=O)Nc2cccs2)cc1	-160.8*
CCCOC(=O)c1ccc(NC(=O)c2ccoc2C)cc1	-154.2*
COc1ccc(-c2nn(-c3ccccc3)cc2/C=N/NC(=O)c2ccc3c(c2)OCO3)cc1	-116.1*
O=C(N/N=C/c1ccccc1F)NC12CC3CC(CC(C3)C1)C2	-114.8*
CCc1ccc2nc(N3CCN(C(=O)C(C)(C)C)CC3)sc2c1	-97.8*
CC(C)c1nnc(NC(=O)c2cccs2)s1	-102.0*
CN(CC(=O)Nc1nc2ccccc2s1)S(=O)(=O)c1ccccc1	-82.7*
O=C(CCN1C(=O)/C(=C/c2cccs2)SC1=S)N1CCCCC1	-90.2*
CN1CCN(C(=O)c2ccc(COc3ccc(C(C)(C)C)cc3)o2)CC1	-99.4*
COc1ccccc1C(=O)COC(=O)c1ccc(N(C)C)cc1	-218.5*
Cc1ccc(C2=NNC3(CCOC(C)(C)C3)S2)cc1 (stereo not drawn)	-163.9*
O=C(NC1CCCC1)c1cc2ccccc2o1	-107.2*
CCCc1ccc2oc(C(=O)N3CCCC3)c(C)c2c1	-178.9*
CC(C)Oc1ccc(C(=O)NC2CCCCC2)cc1	-91.2*
c1ccc(COc2ccc(OCCCCN3CCCCC3)cc2)cc1	-81.9*
COc1ccc(NC(=O)Nc2nnc(-c3ccco3)s2)cc1	-108.3*
